A selection: hits, their analogues and other compounds. The true share with any hit is near 0.71%.
TexasRed fluor – counter-screen for TRb-SRC2 inhibitors: fluorescence interference; TRb/SRC2 Texas Red total fluorescence interference; Potency, µM (highest dose often 106 µM), for inactives: top-dose fluorescence change, negative = quenching; hit rate 0.29% among 280,000; AID 1479; active means well fitted curve in either direction with a large enough effect; inconclusive means small, poorly fitted or top-dose-only effect; further: potency means the concentration at half of the fitted maximal effect; on the % scale 0 is the no-effect control and ±100 the full control effect
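Human TRβ ligand-binding domain (0.6 uM) and Texas Red SRC2 peptide (20 nM) in Tris buffer with 1 uM T3 and 5% DMSO were incubated with pinned compound for 5 hr at ambient temperature. Total fluorescence was computed as S + 2P (555/632 nm).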
TRb SRC2 PPI – inhibitors of human thyroid hormone receptor beta-SRC2 interaction | P10828 | TRbeta-SRC2 peptide binding, fluorescence polarization; receptor liganded with 1 µM T3 | Potency, µM (top dose mostly 106 µM), inactives show at the top dose activity change, negative = inhibition, actives largely listed as inhibitors | hit rate 0.065% among 280,000;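 further: potency means the concentration at half of the fitted maximal effect; plate controls were bound peptide for no effect and peptide without receptor for full effect; nearly all actives have a fitted effect of over 50% in size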
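Quantitative HTS by FP: 0.6 uM TRb LBD, 20 nM labeled SRC2 20-mer, 1 uM T3, 5% DMSO; 5 hr ambient incubation; % activity per concentration and potencies from concentration series.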
RGS12 GoLoco inh – blocks human Gai1 binding to RGS12 GoLoco peptide, red readout; Potency, µM (highest dose often 61.6 µM), inactives show at the top dose activity, negative = inhibition, hits mostly inhibitors; hit rate 0.44% among 230,000; P63096; AID 880; Gai1:RGS12 GoLoco peptide FP, rhodamine, 10 min; active means well fitted inhibition curve with a large enough effect, not every such curve was filed as active; inactive means no such curve, though single readings can be large or run the other way; further: potency means the concentration at half of the fitted maximal effect; on the % scale 0 is the no-effect control and ±100 the full control effect; nearly all actives have a fitted effect of over 30% in size
Target sequence (P63096 whole entry, looked up): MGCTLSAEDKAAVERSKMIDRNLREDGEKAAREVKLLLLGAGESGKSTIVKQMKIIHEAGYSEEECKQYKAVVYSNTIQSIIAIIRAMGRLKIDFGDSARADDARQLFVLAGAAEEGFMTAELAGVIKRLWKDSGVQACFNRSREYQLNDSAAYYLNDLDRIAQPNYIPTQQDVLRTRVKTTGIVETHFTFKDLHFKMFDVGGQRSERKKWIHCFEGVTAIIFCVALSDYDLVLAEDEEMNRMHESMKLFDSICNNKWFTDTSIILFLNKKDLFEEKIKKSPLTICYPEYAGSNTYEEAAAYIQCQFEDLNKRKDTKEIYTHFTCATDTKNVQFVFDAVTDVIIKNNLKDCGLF
CBFb-RUNX1 inh – CBF-beta/RUNX1 interaction disruption; AlphaScreen CBFb-His/RUNX1-biotin binding, biochemical; Q01196+Q13951; Potency, µM (top dose mostly 59.8 µM), inactives show at the top dose activity, negative = inhibition, actives largely listed as inhibitors; AID 1477; 230,000 tested, under 10 active; further: % of control where 0% means no effect
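Inhibition was taken as any reduction in AlphaScreen signal from the CBF-beta–RUNX1 pair (His and biotin tags, 30 nM each), measured after compound (15 min) and bead (90 min) incubations at room temperature.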
Epigenetic derep – regulators of epigenetic silencing causing reporter derepression in mouse cells. murine LDR cells, GFP reporter derepression, 30 h. Potency, µM (doses to about 53.9 µM), without a hit: top-dose GFP activation, most hits filed as activators. hit rate 0.2% among 280,000. AID 1865; further: potency means the concentration at half of the fitted maximal effect; % of control where 0% means no effect; nearly all actives have a fitted effect of over 60% in size
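GFP-positive cell count by laser-scanning cytometry (objects 20–120 um) after 30 h, 37 C compound exposure of murine LDR cells; reporter is CMV-GFP integrated at a silenced locus, inducible by HDAC or DNMT inhibitors.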
* marks the source's active call; other numbers are inactive results; ? = inconclusive; · = not tested or not shown; ! = not confirmed by another sample; [ ] = remark or other dose. Unless noted, the call rests on the fitted dose curve; in most records, active means well fitted curve in the direction sought with a large enough effect; inconclusive means small, poorly fitted or top-dose-only effect, or another doubt; inactive means no such curve, though single readings can be large; an effect the other way counts as inactive or inconclusive.

SMILES	TexasRed fluor	TRb SRC2 PPI	RGS12 GoLoco inh	CBFb-RUNX1 inh	Epigenetic derep
CC(COc1ccc(C(C)(C)C)cc1)OS(=O)OCCCl (centres undefined)	0%[201 µM]	-1%[201 µM]	·	·	·
COc1ccccc1N=c1oc2c(OC)cccc2cc1C(=O)NCc1ccco1	0%	15%	·	2%	3%
N#CC(C#N)=C1C=C2C=C(N3CCOCC3)CCC2CC1 (centres undefined)	1%	6%	72%	-3%	10µM*
Cc1nonc1NC(=O)CSc1nc2c(C)cccc2cc1C#N	-4%	-5%	21%	0%	16µM*
CCC(C)n1c(NC(=O)c2ccccc2)c(C#N)c2nc3ccccc3nc21 (centres undefined)	0%	-15%	182%	23%	20µM*
O=C(O)CCCCCCC(=O)O	3%[201 µM]	1%[201 µM]	·	·	·
CCCCCCCC/C=C\CCCCCCCCCCCCC	-1%[201 µM]	-3%[201 µM]	·	·	·
COc1ccccc1N=Nc1[nH]c2ccc(C)cc2c1O	-2%	-5%	3.5µM*	-13%	2%
O=C1CCCC2[C@@H]3CCC[N@+]4([O-])CCC[C@H](CN12)C34 (some centres undefined)	0%	3%	3%	3%	0%
CCOC(=O)N1CCN(Cc2ccc(O)c3ncccc23)CC1	-3%	4%	8%	?	4µM*
COc1ccc(CNC(=O)CSc2ncc3c(n2)-c2ccc(Cl)cc2N(Cc2ccccc2)S3(=O)=O)cc1	0%	-1%	·	·	16µM*
COc1ccc(NC(=O)c2sc3nc(-c4cccnc4)ccc3c2N)cc1OC	-2%	-10%	30%	6%	7.1µM*
O=C1c2ccccc2C(=O)c2c(O)ccc(O)c21	1%	-2%	28µM*	?	?
CCCCOC(=O)c1ccc(N=Nc2c(C)c(C#N)c(O)[nH]c2=O)cc1	-1%	6%	0%	-11%	2%
O=C(c1cnc2c(c1)COc1ccc(Cl)cc1-2)c1ccccc1O	7.9µM*![quencher]	-15%	4%	-3%	1%
C=Cc1ccccc1Br	0%[201 µM]	0%[201 µM]	·	·	·
CC1(C)CC(N2CCCC2)=CC(=[N+]2CCCCC2)C1	-3%	3%	6.3µM*	4%	-3%
N#CCCSC(=S)[C@H]1CCCC1=N	·	·	2%[14.2 µM]	·	·
Nc1c(C(=O)Nc2ccccc2)sc2nc(-c3cccnc3)ccc12	1%	11%	-2%	9%	3.5µM*
CCOC(=O)c1c(/N=C/N(C)C)sc(/C=N/Nc2ccccc2)c1-c1ccccc1	1%	-6%	9%	1%	10µM*
CCN1C(=S)SC(=O)C1=C1C=C(C)N(CCOC)C(C)=C1	2%	0%	4%	-12%	8%
COc1ccc(C(=O)Nc2ccc3nc(N4CCC(C)CC4)cc(C)c3c2)cc1	-2%	8%	·	·	?
COC(=O)c1ccccc1NC(=O)c1nc(-c2ccc(Cl)cc2)n2c1CCCCC2	20µM*[quencher]	-9%	·	·	0%
O=C(Nc1cc2c(cc1C(=O)c1ccccc1Cl)OCCO2)c1ccccc1	0.089µM*[quencher]	?	·	·	3%
Cc1ccc(CNCc2ccccc2Cl)s1	-3%	2%	·	·	5%
SMILES	TexasRed fluor	TRb SRC2 PPI	RGS12 GoLoco inh	CBFb-RUNX1 inh	Epigenetic derep
COC(=O)c1ccc(NC(=O)C(=O)NCCc2csc(-c3ccc(F)cc3)n2)cc1	0.0004µM*[quencher]	-10%	·	·	0%
COc1ccccc1OC(C)C(=O)Nc1ccc(-c2nc3ccccc3s2)cc1 (centres undefined)	5%	-4%	·	·	35µM*
Cc1cccc(/C=C(\C#N)c2nc3ccccc3c(=O)[nH]2)c1	0%	-5%	·	·	-2%
COc1ccc(-c2noc(CCC(=O)Nc3ccccc3Cl)n2)cc1OC	0.004µM*[quencher]	-28%[53 µM]	·	·	0%
Cc1c(C(=O)N/N=C/c2cccs2)nc2ccccn12	178µM*[quencher]	-21%[53 µM]	-3%	-3%	1%
Cc1c(Nc2cc(Cl)c3nonc3c2[N+](=O)[O-])c(=O)n(-c2ccccc2)n1C	-4%	-9%	-35%	0%	3%
CCOC(=O)c1c(C)oc2nc(C)nc(N3CCN(c4ccc(C)cc4C)CC3)c12	447µM*[quencher]	-11%	·	·	-1%
COc1ccc(-[n+]2c(C)cc(/C=C3\Sc4ccccc4N3C)cc2C)cc1	-3%	4%	-20%	-4%	3.2µM*
CN(C(=O)c1ccc2c(c1)N(Cc1ccc(F)cc1)C(=O)c1ccccc1S2(=O)=O)C1CCCCC1	1%	2%	·	·	0%
CCN1CCN(C2=CC3=CC(=C(C#N)C#N)CCC3CC2)CC1 (centres undefined)	1%	-7%	86%	-4%	1.4µM*
COc1ccc(NS(=O)(=O)c2ccc3c(c2)CC(C)N3C(C)=O)c(OC)c1 (centres undefined)	4%	-3%	·	·	-1%
CC(COc1ccc(/C=C/c2ccccc2)cc1)[N+](C)(C)C (centres undefined)	-6%	1%	10µM*	5%	6%
CC(=O)CSc1nnc2cc(C)c3cc(C)cc(C)c3n12	25µM*[quencher]	-14%	·	·	-3%
Nc1nc(SCc2ccc(Cl)cc2Cl)nc2nc3c(cc12)CCCC3	-3%	-2%	31%	3%	18µM*
CCCCCCCC[Si](OCC)(OCC)OCC	0%[201 µM]	8%[201 µM]	·	·	·
Nc1c(C(=O)Nc2nc3ccccc3s2)sc2nc(-c3cccs3)ccc12	32µM*[quencher]	?	56%	-1%	?
CC(C)N1C(=O)CC2(CC[N+](C)(CCOC(=O)C(c3ccccc3)c3ccccc3)CC2)C1=O (centres undefined)	-2%	-2%	11µM*	2%	-4%
Cc1cc(/C=C/c2ccc3cc(N(C)C)ccc3[n+]2C)c(C)n1-c1ccccc1	40µM*[fluorescent]	?	-11%	?	22µM*
COc1ccc2c(c1)C(=O)[C@@H](OC(=O)NCc1ccco1)[C@H](c1ccc(OC)c(Br)c1)O2	0%	-3%	2%	0%	1%

High-throughput results from PubChem.
